A selection: hits, their analogues and other compounds. The true share with any hit is near 12%.
HP1b chromo inh: HP1-beta chromodomain-methylated histone interaction inhibition. P83916. AlphaScreen HP1-beta / biotin-H3K9me3 peptide binding. Potency, µM (highest dose often 114 µM), inactives show top-dose activity change, negative = inhibition, usual class: inhibitors. 390,000 compounds, 0.56% hits; also: nearly all actives have a fitted effect of over 70% in size
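AlphaScreen: HP1-beta (50 nM) preformed 30 min with biotin-H3(1-18)K9me3 peptide (50 nM) in PBS pH 7.4, 0.01% Tween-20. Compound added for 30 min at RT, then streptavidin donor/nickel chelate acceptor beads (10 ug/mL) for 30 min.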
JMJD2A Tudor: JMJD2A Tudor domain (human) inhibition. Potency, µM (titrated, usually from 114 µM), for the others: at the top dose activity change, negative = inhibition, usual class: inhibitors. AID 504339. 390,000 compounds, 4.4% hits. AlphaScreen JMJD2A-Tudor / H3K4me3 peptide binding. O75164; also: % is scaled to controls: 0 for no effect and ±100 for the full control effect; nearly all actives have a fitted effect of over 50% in size
G9a block: G9a (human) methyltransferase inhibition | Q96KQ7 | G9a H3K9 monomethylation, AlphaScreen, 2 h | Potency, µM (highest dose often 102 µM), without a hit: at the highest dose activity, negative = inhibition, hits mostly inhibitors | 350,000 compounds, 8.8% hits | AID 504332; also: % is scaled to controls: 0 for no effect and ±100 for the full control effect; nearly all actives have a fitted effect of over 75% in size
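Quantitative HTS format: methyltransferase activity on a biotin-tagged H3K9 peptide is measured by AlphaScreen, using a rabbit anti-monomethyl-H3K9 antibody with streptavidin donor and anti-IgG acceptor beads. Final levels are 20 nM enzyme, 500 nM peptide, 20 uM SAM; 2 h RT.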
Sfp inh: blocks B. subtilis Sfp PPTase activity; Q9F4F7; Biochemical Sfp PPTase activity, qHTS; Potency, µM, without a hit: largest response in the series, negative = inhibition, most hits filed as inhibitors; 310,000 compounds, 3.5% hits; AID 1490;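 also: the enzyme is Sfp with the accession as filed and its product quenches rhodamine fluorescence; 0% = enzyme reaction without inhibitor and -100% = no enzyme wells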
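Fluorescence-quenching assay: 15 nM Sfp-PPTase preincubated 15 min at room temperature with compound, then 5 uM rhodamine-CoA and 12.5 uM BHQ-2-labelled YbbR peptide added. Fluorescence (ex 525/em 598 nm) read at start and after 30 min; difference gives rate.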
L3MBTL1 inh: inhibitors of human L3MBTL1; Q9Y468; AlphaScreen L3MBTL1–H3K9me1 peptide binding; Potency, µM (series often up to 57.1 µM), for the others: top-dose activity, negative = inhibition, actives largely listed as inhibitors; 230,000 compounds, 0.66% hits; AID 485360; also: % is scaled to controls: 0 for no effect and ±100 for the full control effect; nearly all actives have a fitted effect of over 60% in size
Target sequence (Q9Y468 whole entry, looked up): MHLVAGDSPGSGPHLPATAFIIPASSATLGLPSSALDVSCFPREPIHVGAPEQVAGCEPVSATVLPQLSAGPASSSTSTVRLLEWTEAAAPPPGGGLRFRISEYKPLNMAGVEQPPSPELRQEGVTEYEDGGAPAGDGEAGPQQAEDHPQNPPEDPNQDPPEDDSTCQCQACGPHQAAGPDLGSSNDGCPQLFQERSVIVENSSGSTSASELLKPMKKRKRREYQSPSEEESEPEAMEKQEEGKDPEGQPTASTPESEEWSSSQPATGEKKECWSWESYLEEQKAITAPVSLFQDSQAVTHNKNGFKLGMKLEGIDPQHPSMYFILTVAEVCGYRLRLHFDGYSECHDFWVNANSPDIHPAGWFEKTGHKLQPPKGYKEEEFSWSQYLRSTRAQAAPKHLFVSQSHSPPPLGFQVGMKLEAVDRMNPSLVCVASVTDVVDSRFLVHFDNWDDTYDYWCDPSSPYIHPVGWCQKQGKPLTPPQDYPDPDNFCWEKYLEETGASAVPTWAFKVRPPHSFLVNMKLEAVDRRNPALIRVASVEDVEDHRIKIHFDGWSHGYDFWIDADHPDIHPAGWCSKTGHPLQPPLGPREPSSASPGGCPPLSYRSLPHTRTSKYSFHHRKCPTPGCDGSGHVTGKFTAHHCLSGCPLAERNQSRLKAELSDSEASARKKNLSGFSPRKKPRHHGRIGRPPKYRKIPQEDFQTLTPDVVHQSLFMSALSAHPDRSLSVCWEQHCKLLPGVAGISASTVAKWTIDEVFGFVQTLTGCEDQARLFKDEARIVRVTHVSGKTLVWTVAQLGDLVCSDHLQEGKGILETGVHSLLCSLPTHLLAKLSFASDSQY
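Displacement of a biotinylated histone H3(1-15) peptide monomethylated at Lys9 (75 nM) from L3MBTL1 (50 nM) was measured by AlphaScreen after a 30 min room-temperature compound incubation; cefsulodin titration served as intraplate control.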
BAZ2B inh: BAZ2B (human) inhibition. Potency, µM (highest dose often 114 µM), inactives show top-dose activity change, negative = inhibition, usual class: inhibitors. AlphaScreen BAZ2B-H3K14Ac peptide displacement. 360,000 compounds, 4.4% hits; also: % is scaled to controls: 0 for no effect and ±100 for the full control effect; nearly all actives have a fitted effect of over 60% in size
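Multi-concentration screen (max 110 uM) measuring displacement of acetylated histone H3 peptide from BAZ2B by AlphaScreen, using 50 nM protein, 50 nM peptide and 10 ug/mL streptavidin donor plus Ni-chelate acceptor beads.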
An asterisk follows results filed as active; ? = inconclusive; / = not tested or not shown; [ ] = dose if it differs, or a comment. Calls follow the shape of the dose curve; as a rule, active = well fitted curve in the direction sought with a large enough effect; inconclusive = small, poorly fitted or top-dose-only effect, or another doubt; inactive = no such curve, though single readings can be large; an effect the other way counts as inactive or inconclusive. Potency is read from the fitted curve at half-maximal effect.

SMILES	HP1b chromo inh	JMJD2A Tudor	G9a block	Sfp inh	L3MBTL1 inh	BAZ2B inh
COc1ccc(Nc2ncnc3sccc23)cc1	-2%	-9%	45µM*	-9%	/	-7%
CC1CCN(C(=O)Cn2c(SCC(=O)Nc3ccc(F)cc3)nc3ccccc32)CC1	-4%	-19%	24%[59 µM]	/	/	-12%
CCCC(=O)OCCNc1cc(SCCC(=O)OC)c2nonc2c1[N+](=O)[O-]	19%	-25%	?	?	-11%	?
CN1CCc2nc(SCC(=O)Nc3ccc(OC(F)(F)F)cc3)c(C#N)c(-c3cccs3)c2C1	-36%	?	-17%[59 µM]	50µM*	17%	-4%
CNC(CC(=O)c1ccc([N+](=O)[O-])cc1)C(Cl)(Cl)Cl (stereo not given)	16µM*	?	4µM*	10µM*	0%	?
CC(C)[C@@H]1NC(=O)c2cc([N+](=O)[O-])cc(I)c2OCC[C@@H](C(N)=O)NC(=O)[C@H](CCC(=O)O)NC1=O	29%	-15%	45µM*	34%	2%	?
COc1ccc(CC(=O)Nc2ccc(S(=O)(=O)Nc3nccs3)cc2)cc1	-8%	?	-79%	-1%	/	-26%
CCCOc1ccc(Cl)cc1CNc1ccccc1	52%	57%	206%	-1%	55%	35%
Cc1onc(-c2c(F)cccc2Cl)c1C(=O)Nc1cccc(S(=O)(=O)NCc2ccco2)c1	-18%	-33%	56µM*	0%	/	/
O=C(NCC(c1ccco1)N1CCc2ccccc21)c1ccc([N+](=O)[O-])cc1 (stereo not given)	-2%	-22%	26%[2.33 µM]	/	-10%	-7%
Cc1ccc(Cl)cc1N1CCN(c2cccc[n+]2C)CC1	13%	-2%	?	-2%	9%	?
CCn1c(SCC(=O)c2cccs2)nnc1-c1ccco1	33%	-16%	50µM*	0%	-11%	-5%
COc1cc(/C=C2/C(=O)CNC2=O)ccc1O	26%	7%	45µM*	?	2%	-12%
COc1ccc(N2CCN(CCS(=O)(=O)c3cc(Cl)ccc3Cl)CC2)cc1	-22%	?	-12%[2.33 µM]	/	-12%	45µM*
CC(=O)c1ccc(Sc2ccccc2N)c([N+](=O)[O-])c1	-22%	?	45µM*	2%	?	?
O=C(c1ccccc1)c1coc2ccc(O)c(Cl)c12	-1%	-19%	?	?	?	-39%
CC1CCC(NC(=O)C2(C)Cc3ccccc3C(=O)N2Cc2ccccc2Cl)CC1 (stereo not given)	63%	46%	31%[59 µM]	/	/	16%
CCCCC[C@]12Cc3ccccc3C(O1)c1c(cc(C)oc1=O)O2	/	/	/	5%	/	3%[22.9 µM]
CC/C=C\C/C=C\C/C=C\CCCCCCCCCCCC(=O)O	/	/	5%[59 µM]	15%	/	/
COc1ccccc1CNC(=O)CSc1ccsc1[N+](=O)[O-]	55%	-26%	50µM*	-6%	/	?
Cc1cccc(C)c1NC(=O)CCCCCC1NC(=O)NC1C (stereo not given)	53%	3%	13µM*	-5%	/	8.9µM*
CC(C)c1ccc(O)c(NC(=O)c2ncn[nH]2)c1	32%	-17%	/	23%	-2%	?
CCn1c(=O)n(-c2ccc3c(c2)OCO3)c2nc(-c3cc(OC)ccc3OC)nc(C(N)=O)c21	17%	-20%	19%[59 µM]	/	/	?
N#C/C(=C\c1ccc(Cl)cc1)C(=O)NCC1CCCO1 (stereo not given)	17%	-13%	-28%[59 µM]	/	/	-2%
COc1ccc(S(=O)(=O)N(CCc2ccccc2)CC(=O)NCc2ccccc2)cc1OC	20%	-22%	-7%[59 µM]	/	/	-4%
SMILES	HP1b chromo inh	JMJD2A Tudor	G9a block	Sfp inh	L3MBTL1 inh	BAZ2B inh
O=C(/C=C/Nc1ccc(F)cc1F)c1cccs1	21%	-19%	14µM*	?	-6%	-1%
COCCCN=C1NN=C(c2cc(C)n(Cc3ccco3)c2C)CS1	-3%	?	?	?	-2%	?
Cc1c([N+](=O)[O-])cc(N2C(=O)C=CC2=O)cc1[N+](=O)[O-]	35µM*	22µM*	/	/	/	/
Cc1cccnc1NC(=O)c1ccc2c(c1)OCO2	18%	5%	-3%	/	-2%	-8%
c1cc2nc(C34CC5CC(CC(C5)C3)C4)[nH]c2cn1	?	22µM*	14µM*	-25%	-2%	50µM*
CCCCn1c(N)c(N(CC)C(=O)CSCc2c(C)noc2C)c(=O)[nH]c1=O	30%	-14%	45µM*	13%	/	-8%
Cc1cc(C)c(NC(=O)CCCn2c(C)c3cnn(-c4ccccc4)c(=O)c3c2C)c(C)c1	19%	-34%	-8%[59 µM]	/	/	?
Cc1ccc(NC(=O)CN2C(=O)C3C4C=CC(C4)C3C2=O)cc1S(=O)(=O)N(C)C (stereo not given)	15%	-11%	-3%[59 µM]	-16%	1%	8%
COc1ccccc1OCc1ccc(C(=O)N2CCN(C(=O)c3ccco3)CC2)cc1	1%	-26%	45µM*	-23%	/	3%
O=C(CNC(=O)c1ccc(Br)o1)NCc1cccc(Cl)c1	25%	-8%	/	89µM*	/	-12%
c1cc2c(cc1OCCNC1CCCC1)CCC2	/	/	22µM*	-24%	-3%	56µM*
CC(C)(C)c1ccc(C2/C(=C(\O)c3ccc4c(c3)OCCO4)C(=O)C(=O)N2CCCN2CCOCC2)cc1 (stereo not given)	60%	-15%	10%	16%	/	-12%
COc1ccc(-n2c(SCC(=O)NCCC(C)C)nc3ccsc3c2=O)cc1	24%	-7%	25µM*	?	-3%	-6%
Cc1[nH]c(-c2ccccn2)nc(=S)c1Cl	-22%	-34%	-112%[59 µM]	40µM*	9%	-35%
CC(=O)Oc1cccc(N2C(=O)C3C(C2=O)C2C=CC3C23CC3)c1 (stereo not given)	26%	-11%	45µM*	10%	7%	1%
COc1ccc(-c2nc3sc(CCNC(=O)c4cccc(C(F)(F)F)c4)c(C)n3n2)cc1	32%	-14%	-3%[59 µM]	/	/	-2%
CCOC(=O)c1ccc(CN(Cc2ccccc2C)S(=O)(=O)c2ccc(F)c(C)c2)cc1	49%	23%	52%[59 µM]	/	/	-1%
O=c1[nH]c2ccc(NC(=S)Nc3ccc(Cl)cc3)cc2[nH]1	-10%	-17%	-2%[59 µM]	3%	/	8%
COc1ccc(/C=C/C(=O)c2ccccn2)cc1	5%	-25%	40µM*	28µM*	?	?
CCOc1ccccc1C(=O)NCC(c1cccs1)S(=O)(=O)c1ccc(F)c(C)c1 (stereo not given)	6%	-26%	20%[59 µM]	/	/	-1%
C(=N\NCc1ccccc1)/c1ccc2nccnc2c1	40%	-17%	50µM*	9%	-9%	-20%
O=C(COc1ccccc1)NCC(=O)N/N=C/c1ccc(O)cc1O	9%	-32%	45%[59 µM]	7%	/	-12%
Cc1c(C(=O)N2CCCC2)oc2c1-c1nn(CC(=O)NCc3cccc(Br)c3)cc1CC2	43%	1%	?	/	/	-39%

Bioassay records (PubChem)
